Most compounds without a hit are left out; they make up all but 3.4% or so of the library.
PAFAH2 inh: PAFAH2 (human) inhibition; Q99487; recombinant PAFAH2, FP-rhodamine activity probe, fluorescence polarization; 340,000 compounds, 0.99% hits; inhibition, % at 3.39 µM;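 active = inhibition above the mean over all tested compounds plus 3 SD, cut at about 30% in these data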;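 also: inhibitors block probe labeling of enzyme so polarization drops; 0% = enzyme with DMSO and 100% = wells lacking PAFAH2 protein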
PP1 counter: counter-screen for PP5 inhibitors: inhibitors of human PP1-alpha; 320,000 compounds, 0.9% hits; AID 2235; purified PP1alpha, OMFP fluorescence; inhibition, % at 6.7 µM;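 active = inhibition above the mean inhibition of all tested compounds plus 3 SD, computed separately for each screening campaign, cut at about 15% in these data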
pPAFAH FP inh: pPAFAH (human) enzyme inhibition. recombinant pPAFAH, FP-rhodamine probe fluorescence polarization. inhibition, % at 3.39 µM. 330,000 compounds, 1.5% hits;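 active = inhibition above the mean inhibition across the screen plus 3 SD, cut at about 25% in these data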;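 also: inhibitors block binding of the rhodamine activity-based probe so polarization drops; 0% = enzyme with DMSO and 100% = wells lacking pPAFAH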
PP5 inh: PP5 (human) phosphatase inhibition; P53041; inhibition, % at 6.7 µM; 320,000 compounds, 0.18% hits; purified PP5c, OMFP substrate fluorescence;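 active = inhibition above the campaign's mean inhibition across all tested compounds plus 3 SD, cut at about 9.5% in these data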;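 also: 0% = DMSO only and 100% = 100 µM cantharidin control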
PAFAH1B2 FP inh: PAFAH1B2 (human) inhibition; 340,000 compounds, 1.2% hits; inhibition, % at 3.39 µM; recombinant PAFAH1B2, FP-rhodamine activity probe, fluorescence polarization; AID 492953; P68402;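 active = inhibition above the mean of all tested compounds plus 3 SD, cut at about 24% in these data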;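 also: 0% = enzyme with DMSO and 100% = wells lacking PAFAH1B2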
Target sequence (P68402 whole entry, looked up): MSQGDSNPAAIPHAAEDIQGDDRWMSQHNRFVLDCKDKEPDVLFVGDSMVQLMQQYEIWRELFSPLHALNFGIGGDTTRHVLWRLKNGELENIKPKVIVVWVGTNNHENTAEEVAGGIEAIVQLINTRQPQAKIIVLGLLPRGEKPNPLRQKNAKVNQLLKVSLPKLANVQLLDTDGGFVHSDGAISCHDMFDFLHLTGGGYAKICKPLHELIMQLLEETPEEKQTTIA
PAFAH1B3 FP inh: PAFAH1B3 (human) inhibition. Q15102. recombinant PAFAH1B3, FP-rhodamine probe, fluorescence polarization. inhibition, % at 3.39 µM. 340,000 compounds, 0.28% hits. AID 492972;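 active = inhibition above the screen-wide average of all tested compounds plus 3 SD, cut at about 25% in these data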;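 also: 0% = enzyme with DMSO only and 100% = wells lacking PAFAH1B3 protein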
Target sequence (Q15102 whole entry, looked up): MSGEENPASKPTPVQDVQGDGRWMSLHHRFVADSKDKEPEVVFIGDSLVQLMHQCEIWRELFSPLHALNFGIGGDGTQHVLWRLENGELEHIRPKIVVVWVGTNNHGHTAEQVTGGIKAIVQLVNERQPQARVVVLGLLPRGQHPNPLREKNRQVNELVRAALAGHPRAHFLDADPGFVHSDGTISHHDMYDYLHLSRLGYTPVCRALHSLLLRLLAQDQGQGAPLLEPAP
pPAFAH FP conf: pPAFAH (human) inhibition, confirmed | shares compounds with pPAFAH FP inh | recombinant pPAFAH, FP-Rh probe fluorescence polarization | inhibition, % at 3.39 µM | 2,300 compounds, 72% hits | AID 463230;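 active = mean inhibition of the triplicate above the hit cutoff set for the earlier primary screen, cut at about 25% in these data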;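 also: 0% = enzyme with DMSO and 100% = wells lacking pPAFAH enzyme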
* hit, by the source's call; nt = no result given.

SMILES | PAFAH2 inh | PP1 counter | pPAFAH FP inh | PP5 inh | PAFAH1B2 FP inh | PAFAH1B3 FP inh | pPAFAH FP conf
CCOC(=O)NC1(Nc2ccc(C)cc2)Oc2ccccc2O1 | 4 | -4 | 46* | -2 | 7 | 11 | 5
CS(=O)(=O)c1ccc(Cl)c(NC(=O)COC(=O)c2cccc(C#N)c2)c1 | 1 | 2 | 0 | 0 | 7 | 8 | nt
COC(=O)Nc1nc(-c2ccccc2)c(C(=O)c2ccc(Cl)cc2)s1 | 10 | -3 | 2 | -1 | 9 | 5 | nt
O=S(=O)(Nc1ccc(O)c(Sc2nc3ccccc3s2)c1)c1ccc(F)cc1 | -3 | 4 | 52* | 4 | 14 | -8 | 40*
COc1cc(C2C(C#N)=C(N)OC3=C2C(=O)CCC3)c([N+](=O)[O-])cc1OC (stereo unspecified) | 26 | 2 | 38* | 0 | 12 | 27* | 11
CCN(CC)S(=O)(=O)c1cccc(C(=O)N/N=C/c2cccc(O)c2O)c1 | 12 | 16* | 41* | 0 | 0 | 4 | 29*
CCCC(=O)Nc1nc(C)c(-c2csc(Nc3ccccc3OC)n2)s1 | 2 | 2 | 22 | 5 | 3 | 12 | nt
O=C(COC(=O)CNC(=O)c1ccccc1)Nc1ccc(Cl)cn1 | -3 | nt | -4 | nt | 1 | 6 | nt
CCOCCn1c(=O)c2c(nc3n2CCCN3Cc2ccccc2)n(C)c1=O | 1 | -1 | 42* | 1 | 2 | 1 | 3
CCC(C(=O)NC1CCCC1)N(C(=O)c1snc(C(N)=O)c1N)c1ccc(OC)c(OC)c1 (stereo unspecified) | 0 | -2 | 0 | -1 | -2 | 4 | nt
CCN(C(=O)COC(=O)c1ccc(OC)c(S(=O)(=O)N(C)Cc2ccccc2)c1)C1CCS(=O)(=O)C1 (stereo unspecified) | -2 | -2 | -1 | -1 | 1 | -3 | nt
N#CCCN(C(=O)COC(=O)c1ccc(S(=O)(=O)Nc2ccccc2)cc1)c1ccccc1 | -2 | 0 | 35* | -1 | -1 | 3 | 18
CCc1ccc(C(=O)NNC(=O)C2CC(=O)N(c3ccc4c(c3)OCCO4)C2)cc1 (stereo unspecified) | -3 | -2 | 0 | 2 | -1 | 6 | nt
COC(=O)[C@@H](c1ccccc1)N(C)S(=O)(=O)c1cccc(S(=O)(=O)N(C)[C@@H](C(=O)OC)c2ccccc2)c1 | -2 | 7 | 4 | 1 | 2 | 5 | nt
Cc1ccc(/C(=N\O)c2oc3c(C)c4oc(=O)cc(C)c4cc3c2C)cc1 | -24 | 4 | -10 | 4 | -8 | -4 | nt
CCN(C(=O)COc1ccc(C)nc1[N+](=O)[O-])C1CCS(=O)(=O)C1 (stereo unspecified) | -9 | 2 | -2 | -1 | 3 | 3 | nt
COc1ccc(/C(N)=N/OC(=O)CCC2CCCC2)cc1OC | 11 | -1 | 0 | 1 | 8 | 8 | nt
O=C(/C=C/c1ccco1)OCC(=O)c1ccc(OC(F)F)cc1 | 3 | -1 | 55* | 3 | 2 | 6 | 8
O=C(N/N=C/c1ccc([N+](=O)[O-])o1)c1ccc(NS(=O)(=O)c2cccs2)cc1 | 14 | -1 | 39* | 2 | 3 | 18 | 12
CC(C)(C)c1nc(NC(=O)Nc2ccccc2)sc1Br | -19 | -1 | -11 | -1 | 1 | -5 | nt
CCCCC/C=C\C/C=C\C/C=C\CCCCC(=O)O | 10 | -13 | 38* | 5 | -1 | 4 | 17
O=C(Cn1c(=O)n(Cc2ccco2)c(=O)c2c3c(sc21)CCCCC3)Nc1ccccc1 | -3 | 8 | 3 | 5 | 0 | -3 | nt
COc1cccc(CC(=O)Nc2ccc(S(=O)(=O)Nc3nc(C)cc(C)n3)cc2)c1 | 2 | -4 | 2 | -1 | 2 | 10 | nt
CC(C)C[C@@H](CC#N)N1CCN(Cc2ccccc2)CCC1=O | -6 | -3 | 1 | -2 | 2 | -1 | nt
O=C1CSC(=S)N1/N=C/c1ccc(O)c(O)c1O | 36* | 15 | 67* | 0 | 7 | 19 | 64*
CCN(CC)c1ccc(C=Nc2ccc(C)cc2C)c(O)c1 | 2 | 1 | 3 | 1 | 0 | 4 | nt
N#C/C(=C\c1ccc([N+](=O)[O-])o1)C(=O)Nc1ccc(F)cc1 | 9 | 3 | 44* | 1 | 1 | 7 | 24
CCCCNC(=O)c1ccc2nc(-c3ccco3)c(-c3ccco3)nc2c1 | 29 | 7 | 61* | 1 | 17 | 20 | 23

Assay outcomes deposited in PubChem by The Scripps Research Institute Molecular Screening Center.
